Most compounds without a hit are left out; they make up all but 21% or so of the library.
TDP1 cell CPT = DT40-hTDP1 cell growth loss with CPT. chicken DT40 Tdp1-/-;hTDP1 cells + 20 nM CPT, ATP luminescence, 48 h. Potency, µM (top dose mostly 46.2 µM), inactives show at the highest dose activity change, negative = growth inhibition, actives largely listed as inhibitors. actives 12% (n = 420,000). AID 686979; note: potency is the fitted concentration of half-maximal effect; nearly all actives have a fitted effect of over 55% in size
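Chicken DT40 Tdp1-/- cells stably complemented with human TDP1 were seeded at 400 cells/well in medium containing 20 nM camptothecin, exposed to pin-transferred compounds, and grown at 37 °C for at least 48 hr. Viability was read as ATP luminescence.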
DT40 TDP1 no CPT = qHTS for Inhibitors of human tyrosyl-DNA phosphodiesterase 1 (TDP1): qHTS in cells in absence of CPT; DT40 Tdp1-/- hTDP1 cells, no CPT, ATP luminescence, 48 h; Potency, µM (titrated, usually from 46.2 µM), for the others: top-dose activity change, negative = growth inhibition, actives largely listed as inhibitors; actives 15% (n = 420,000); note: potency is the fitted concentration of half-maximal effect; nearly all actives have a fitted effect of over 55% in size
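Chicken DT40 Tdp1-/- cells complemented with human TDP1, screened without camptothecin (DMSO vehicle only), 400 cells/well. Compounds pin-transferred, cells incubated at 37 °C for at least 48 hr. Growth read as ATP-dependent luminescence (CellTiter-Glo, 30 min at RT).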
IL-1B inflam inh = inflammasome signaling inhibition, IL-1 beta readout; THP-1 LPS/ATP IL-1B secretion, AlphaLISA, 16 h; stronger effect = lower value; activity change, % at 57.5 µM; actives 4.7% (n = 360,000); AID 743279; in the data active = activity change below about -50%; inconclusive = mostly about -30% to -49%
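Secreted IL-1B measured by AlphaLISA bead assay after 16 h compound exposure of THP-1 cells; compounds (final up to 57.5 uM) added 1 h before LPS (250 ng/mL) and ATP (1.25 mM) stimulation; lower signal means less secretion.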
RORg inh = ROR gamma (mouse) transcription inhibition | P51450 | Drosophila S2 Gal4-RORgamma UAS-luciferase reporter, 20 h | Potency, µM (series often up to 53.6 µM), without a hit: top-dose activity change, negative = inhibition, usual class: inhibitors | actives 5.4% (n = 310,000) | AID 2551; note: potency is the fitted concentration of half-maximal effect; nearly all actives have a fitted effect of over 60% in size
Target sequence (P51450 whole entry, looked up, the tested form may be a part): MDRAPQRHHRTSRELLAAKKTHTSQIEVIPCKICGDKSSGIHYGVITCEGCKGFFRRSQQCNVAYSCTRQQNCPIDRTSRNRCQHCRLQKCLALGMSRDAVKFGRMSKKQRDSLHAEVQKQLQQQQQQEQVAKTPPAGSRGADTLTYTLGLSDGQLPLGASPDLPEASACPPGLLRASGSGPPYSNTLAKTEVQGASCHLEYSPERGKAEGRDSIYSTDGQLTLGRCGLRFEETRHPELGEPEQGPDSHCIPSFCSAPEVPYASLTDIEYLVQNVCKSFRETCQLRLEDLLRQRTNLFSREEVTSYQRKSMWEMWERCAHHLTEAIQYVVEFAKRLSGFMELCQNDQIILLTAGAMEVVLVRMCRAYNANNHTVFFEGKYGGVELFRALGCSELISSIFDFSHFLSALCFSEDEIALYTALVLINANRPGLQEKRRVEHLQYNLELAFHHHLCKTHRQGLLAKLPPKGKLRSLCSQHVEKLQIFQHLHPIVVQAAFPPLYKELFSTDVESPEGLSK
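Read-out: Photinus luciferase luminescence; inhibitors lower reporter signal. Insect Schneider cells with Gal4-ROR gamma fusion under metallothionein promoter, UAS reporter; 700 uM final copper sulfate induction, 20 hr, ambient temperature.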
Gal4-VP16 FLuc = Gal4-VP16 reporter inhibition counter-screen. Potency, µM (doses to about 53.6 µM), for inactives: at the top dose activity, negative = inhibition, most hits filed as inhibitors. Drosophila S2 Gal4-VP16 UAS-luciferase, luminescence, 20 h. actives 3.5% (n = 310,000). AID 2546;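 note: Gal4-VP16 expression switched on by copper sulfate through the metallothionein promoter; potency is the fitted concentration of half-maximal effect; nearly all actives have a fitted effect of over 50% in size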
ELG1 DNA repair = ELG1-dependent DNA repair inhibition; HEK293T ELG1-luciferase reporter, luminescence, 16 h; DNA damage induced by 5-fluorouridine; Potency, µM (highest dose often 46.1 µM), inactives show at the highest dose activity change, negative = inhibition, usual class: inhibitors; actives 2.3% (n = 330,000); AID 504467; note: potency is the fitted concentration of half-maximal effect; nearly all actives have a fitted effect of over 55% in size
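In this reporter screen, reduction of luminescence relative to DMSO vehicle indicated activity. Compounds and 5-fluorouridine were added together to 2,000 cells per well, incubated for 16 hr at 37 °C, then developed with ONE-Glo.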
* = called active by the depositor; ? = inconclusive; . = not tested or not shown; [ ] = another dose, or the depositor's remark. Unless noted, calls come from the whole dose curve; as a rule, active = well fitted curve in the direction sought with a large enough effect; inconclusive = small, poorly fitted or top-dose-only effect, or another doubt; inactive = no such curve, though single readings can be large; an effect the other way counts as inactive or inconclusive. % is set by controls: 0 for no effect and ±100 for the full control effect.

SMILES	TDP1 cell CPT	DT40 TDP1 no CPT	IL-1B inflam inh	RORg inh	Gal4-VP16 FLuc	ELG1 DNA repair
O=C(Nc1nnc(S(=O)(=O)N2CCCc3ccccc32)s1)c1ccc(Cl)cc1	?	18.4µM*	.	.	.	.
CCN(C[C@H]1N[C@@](Cc2ccccc2)(C(=O)OC)[C@H]2C(=O)N(C)C(=O)[C@@H]12)C(=O)Nc1ccc(C(F)(F)F)cc1	16.4µM*	?	-1.2	.	.	10.7%
CN(C)c1oc(-c2ccccc2Cl)nc1C#N	-21.3%	?	0.0	-12.1%	4.1%	22.1%
CCOc1cc2c(cc1O)CCC1C2CCC2(C)C(O)CCC12 (stereo not drawn)	0.259µM*	0.206µM*	10.4	.	.	.
COc1ccc(-c2ccc(C(=O)NCC3Cc4cccc(-c5nc(C)cnc5C)c4O3)o2)cc1 (stereo not drawn)	-1.5%[9.04 µM]	?	.	.	.	.
COc1ccc(C(C#N)=C2C=CC(=NO)C(C)=C2Cl)cc1	10.3µM*	7.31µM*	-82.1*	.	.	.
NC(=O)CC(NC(=O)c1ccccc1)c1ccc(N2CCC(Cc3ccccc3)CC2)c([N+](=O)[O-])c1 (stereo not drawn)	7.31µM*	5.17µM*	-19.6	?	11.2µM*	?
CCC(Oc1ccccc1OC)C(=O)Nc1ccc2c(c1)OCO2 (stereo not drawn)	-5.1%	-28.9%	-8.3	-6.9%	-3.2%	21.8%
COc1ccc2c(COC(=O)c3cccc(S(=O)(=O)NCC(C)C)c3)cc(=O)oc2c1	?	?	20.3	23.2%	1.6%	1.6%
O=C(NCCSc1ccccn1)c1ccc(Cl)cc1	1.3%	-4.9%	-8.1	?	?	?
CCOc1ccc2c(c1)c1nnc(SCC(=O)N3CCCCC3C)nc1n2C (stereo not drawn)	23.1µM*	23.1µM*	-6.2	-12.8%	4.9%	?
O=[N+]([O-])c1ccccc1-c1ccc(/C=N/n2cnnc2)o1	-15.0%	-12.7%	2.2	16.5%	-3.3%	1.9%
Cc1cccc(CN2CC34CCC(CC3S2(=O)=O)O4)c1 (stereo not drawn)	.	.	.	24.9%	-5.2%	.
C/C(Cn1nnc([N+](=O)[O-])n1)=N\NC(=O)c1ccncc1	16.4µM*	20.6µM*	45.9	?	?	?
Fc1ccc(N2CCN(C(c3cccs3)c3nnnn3CCc3ccccc3)CC2)cc1 (stereo not drawn)	?	23.1µM*	-3.5	35.5%	-1.7%	-14.0%
O=C(O)c1ccccc1C(=O)NCCc1ccc(Cl)cc1	-19.5%	-16.9%	0.5	-2.1%	4.3%	0.0%
CCOC(=O)c1sc(NC(=O)Cc2ccccc2OC)nc1C	-7.0%	-25.3%	-9.4	34.2%	0.2%	-13.8%
Cc1ccc(-c2nnc(N3CCOCC3)c3ccccc23)cc1S(=O)(=O)N(C)C	-23.9%	-12.7%	-6.4	?	-22.2%	0.0%
CC(C(=O)N1CCOCC1)N1C(=O)c2ccccc2C1=O (stereo not drawn)	-0.9%	-23.7%	24.8	15.1%	-6.6%	6.3%
Cc1oc(-c2cccc(Cl)c2)nc1CN1CCC(C(=O)NCc2ccc(F)cc2)CC1	?	14.6µM*	.	.	.	.
COC(=O)/C(=N/Nc1ccccc1C)Sc1nnc(C(O)c2ccccc2)n1-c1ccccc1 (stereo not drawn)	-4.1%	0.7%	43.2	-0.9%	-7.4%	8.4%
O=C(NCc1ccc(Cl)c(Cl)c1)c1ccco1	-12.6%	?	-4.1	4.7%	17.1%	-6.3%
Cc1ccn2c(=O)cc(CSc3nnc(C)s3)nc2c1	3.8%	-6.1%	.	.	.	.
O=C(Nc1ccc(Cl)cn1)c1cnn2c1NC(=C1CC1)C=C2C(F)F	?	-19.4%	.	.	.	.
O=C(CN1CCOCC1)N/N=C/c1ccco1	-4.3%	-6.1%	-12.5	-0.9%	0.2%	5.0%
SMILES	TDP1 cell CPT	DT40 TDP1 no CPT	IL-1B inflam inh	RORg inh	Gal4-VP16 FLuc	ELG1 DNA repair
O=C(N/C(=C/c1cccc(Br)c1)c1nc(=S)[nH][nH]1)c1ccccc1	?	?	-100.5*	-33.4%	?	?
COC(=O)c1cn(C(=O)OC)c2ccccc12	-12.4%	-4.5%	15.4	-37.1%	-11.7%	?
COc1cc(OC)cc(C(=O)NC(=S)N(Cc2ccccc2)C(C)C)c1	?	?	4.3	0.501µM*	0.891µM*	?
COc1ccc(C(=O)N2CCN(c3ccc(F)cc3)CC2)cc1S(=O)(=O)NC1CC1	-21.8%	?	-13.4	.	.	?
COc1cccc(NC(=O)CCc2nnc3ccc(N4CCN(c5cccc(OC)c5)CC4)nn23)c1	?	?	33.3	7.9%	7.2%	4.2%
O=C(Nc1cc(Cl)ccc1O)c1cc2nc(-c3ccc4c(c3)OCO4)cc(C(F)(F)F)n2n1	-25.0%	?	.	.	.	.
COc1ccc(CNC(=O)C(C)n2nc(C)c3sc4ccccc4c3c2=O)cc1OC (stereo not drawn)	6.51µM*	6.51µM*	.	.	.	.
Cc1ccc(C)c(NC(=O)/C(C#N)=C/c2cn(CC(=O)NCc3ccco3)c3ccccc23)c1	16.4µM*	?	16.2	?	?	1.5%
CS(=O)(=O)N1CCN(c2ccccc2NC(=O)c2ccc(-c3ccc(Br)cc3)o2)CC1	?	?	21.6	22.2%	-3.6%	14.6µM*
CCN(CC)c1ccc(/C=N/n2c(-c3ccccc3Br)n[nH]c2=S)cc1	?	18.4µM*	-67.2*	1µM*	-4.5%	?
CCCc1nc(NC2CCCCC2)c(C#N)c2c1COC(C)(C)C2	18.4µM*	29.1µM*	8.5	-2.1%[10 µM]	-3.8%	?
CC(NC(=O)CCl)c1ccc(Cl)c(Cl)c1 (stereo not drawn)	16.4µM*	18.4µM*	-102.9*	-37.8%	5.5%	?
Cc1cc(NC(=O)OC2CCCCC2)ccc1[N+](=O)[O-]	-6.6%	?	-51.2*	85.7%	?	?
Cc1ccc(O)c(N)c1	?	23.1µM*	-11.7	?	?	?
CC(/C=N/NC(=O)c1nnn(-c2nonc2N)c1CN(C)C)=C\c1ccco1	-19.0%	-21.9%	-0.7	9.3%	1.6%	-2.3%
O=C(Cc1cccc(NC(=O)C2CCCN(C(=O)C3CCC3)C2)c1)Nc1cccc(C(=O)N2CCOCC2)c1 (stereo not drawn)	-19.0%	-25.0%	-4.1	.	.	.

Bioassay records: PubChem, National Center for Advancing Translational Sciences (NCATS)
